# Data as given in the supplement of paper PMC3150612.
# ± gives the standard deviation of the averaged measurements.
# Key:
# [1] = system: Drosophila melanogaster; experiment: olfactory response index (dipstick assay) (fraction of flies (RI; 1 aversion, 0.5 indifferent, 0 attraction)); higher = stronger aversion to the odorant; details: odorant concentration: 1% v/v, male
# [2] = system: Drosophila melanogaster; experiment: as above; details: odorant concentration: 1% v/v, female
# [3] = genotype (tubulin-GAL4 x UAS-RNAi line; control = progenitor): A5
# [4] = genotype (tubulin-GAL4 x UAS-RNAi line; control = progenitor): control
# [5] = genotype (tubulin-GAL4 x UAS-RNAi line; control = progenitor): obp 18a
# [6] = genotype (tubulin-GAL4 x UAS-RNAi line; control = progenitor): obp 22a
# [7] = genotype (tubulin-GAL4 x UAS-RNAi line; control = progenitor): obp 28a
# [8] = genotype (tubulin-GAL4 x UAS-RNAi line; control = progenitor): obp 56a
# [9] = genotype (tubulin-GAL4 x UAS-RNAi line; control = progenitor): obp 56c
# [10] = genotype (tubulin-GAL4 x UAS-RNAi line; control = progenitor): obp 56f
# [11] = genotype (tubulin-GAL4 x UAS-RNAi line; control = progenitor): obp 57a
# [12] = genotype (tubulin-GAL4 x UAS-RNAi line; control = progenitor): obp 57b
# [13] = genotype (tubulin-GAL4 x UAS-RNAi line; control = progenitor): obp 58c
# [14] = genotype (tubulin-GAL4 x UAS-RNAi line; control = progenitor): obp 59a
# [15] = genotype (tubulin-GAL4 x UAS-RNAi line; control = progenitor): obp 83a
# [16] = genotype (tubulin-GAL4 x UAS-RNAi line; control = progenitor): obp 83c
# [17] = genotype (tubulin-GAL4 x UAS-RNAi line; control = progenitor): obp 93a
# [18] = genotype (tubulin-GAL4 x UAS-RNAi line; control = progenitor): obp 99b
# [19] = genotype (tubulin-GAL4 x UAS-RNAi line; control = progenitor): obp 56h
compound,measurement,setting,value
O=Cc1ccccc1 [benzaldehyde],olfactory response index,[1]; [3],0.725 ± 0.049
same,olfactory response index,[1]; [4],0.83 ± 0.13
same,olfactory response index,[1]; [5],0.53 ± 0.1
same,olfactory response index,[1]; [6],0.467 ± 0.074
same,olfactory response index,[1]; [7],0.621 ± 0.14
same,olfactory response index,[1]; [8],0.418 ± 0.068
same,olfactory response index,[1]; [9],0.522 ± 0.14
same,olfactory response index,[1]; [10],0.656 ± 0.11
same,olfactory response index,[1]; [11],0.547 ± 0.17
same,olfactory response index,[1]; [12],0.636 ± 0.024
same,olfactory response index,[1]; [13],0.702 ± 0.035
same,olfactory response index,[1]; [14],0.739 ± 0.0092
same,olfactory response index,[1]; [15],0.591 ± 0.15
same,olfactory response index,[1]; [16],0.557 ± 0.023
same,olfactory response index,[1]; [17],0.537 ± 0.042
same,olfactory response index,[1]; [18],0.299 ± 0.13
same,olfactory response index,[1]; [19],0.555 ± 0.12
same,olfactory response index,[2]; [3],0.8108 ± 0.005
same,olfactory response index,[2]; [4],0.694 ± 0.053
same,olfactory response index,[2]; [5],0.534 ± 0.029
same,olfactory response index,[2]; [6],0.708 ± 0.24
same,olfactory response index,[2]; [7],0.757 ± 0.076
same,olfactory response index,[2]; [8],0.683 ± 0.17
same,olfactory response index,[2]; [9],0.645 ± 0.031
same,olfactory response index,[2]; [10],0.75 ± 0.058
same,olfactory response index,[2]; [11],0.839 ± 0.059
same,olfactory response index,[2]; [12],0.748 ± 0.087
same,olfactory response index,[2]; genotype (tubulin-GAL4 x UAS-RNAi line; control = progenitor): obp 58b,0.753 ± 0.048
same,olfactory response index,[2]; [13],0.795 ± 0.051
same,olfactory response index,[2]; [14],0.863 ± 0.051
same,olfactory response index,[2]; [15],0.663 ± 0.16
same,olfactory response index,[2]; [16],0.797 ± 0.16
same,olfactory response index,[2]; [17],0.738 ± 0.11
same,olfactory response index,[2]; [18],0.379 ± 0.16
same,olfactory response index,[2]; [19],0.726 ± 0.091
